From PubChem BioAssay (Tox21)
Inconclusive results are not listed. Entries that show only a call come without a potency. A structure can be active in one record and inactive in another. The source made the active and inactive calls. Unless noted, calls follow the shape of the dose curve; as a rule, active = well fitted curve in the direction sought with a large enough effect in the repeat runs; inconclusive = weak or mixed curves; inactive = no such curve, though single readings can be large; an effect the other way counts as inactive or inconclusive.

What was measured:
[1] = qHTS assay to identify small molecule antagonists of the glucocorticoid receptor (GR) signaling pathway - cell viability counter screen (AID 720693); also: nearly all actives have a fitted effect of over 55% in size; also: potency is read from the fitted curve at half-maximal effect
[2] = qHTS assay for identifying genotoxic compounds that show differential cytotoxicity against isogenic chicken DT40 cell lines with known DNA damage response pathways - wild type cell line (AID 743012); also: nearly all actives have a fitted effect of over 60% in size; also: potency is read from the fitted curve at half-maximal effect
How it was run: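 CellTiter-Glo luminescence readout of viability in wild type DT40 cells after 40 h compound exposure at 37 C/5% CO2; 300 cells/well; reagent incubated 30 min at room temperature before reading.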

[3] = qHTS assay for identifying genotoxic compounds that show differential cytotoxicity against isogenic chicken DT40 cell lines with known DNA damage response pathways - Rev3 mutant cell line (AID 743014); also: nearly all actives have a fitted effect of over 55% in size; also: potency is read from the fitted curve at half-maximal effect
[4] = qHTS assay for identifying genotoxic compounds that show differential cytotoxicity against isogenic chicken DT40 cell lines with known DNA damage response pathways - Rad54/Ku70 mutant cell line (AID 743015); also: nearly all actives have a fitted effect of over 60% in size; also: potency is read from the fitted curve at half-maximal effect
[5] = qHTS assay to identify small molecule antagonists of the androgen receptor (AR) signaling pathway - cell viability counter screen (AID 743033; also: nearly all actives have a fitted effect of over 45% in size)
[6] = qHTS assay to identify small molecule antagonists of the androgen receptor (AR) signaling pathway using the MDA cell line - cell viability counter screen (AID 743041; also: nearly all actives have a fitted effect of over 45% in size; also: potency is read from the fitted curve at half-maximal effect)
How it was run: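 Cytotoxicity counter screen: MDA-kb2 AR-luc cells, compound + R1881, 16 h, 37C, 0% CO2; CellTiter-Fluor added at 15.5 h, fluorescence read after 30 min.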

Aromatase (Homo sapiens) = Aromatase (Homo sapiens) (UniProt P11511); assay: qHTS assay to identify aromatase inhibitors (AID 743083); also: nearly all actives have a fitted effect of over 55% in size; also: potency is read from the fitted curve at half-maximal effect
[7] = qHTS assay to identify small molecule antagonists of the thyroid receptor (TR) signaling pathway (AID 743065); also: nearly all actives have a fitted effect of over 55% in size; also: potency is read from the fitted curve at half-maximal effect
How it was run: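 GH3.TRE-Luc rat pituitary cells (two TREs driving luciferase) were dosed with compound, then stimulated with 1 nM T3 (final) for 23.5 h at 37 C. ONE-Glo luminescence was the read-out, with CellTiter-Fluor fluorescence as the cytotoxicity counter-screen.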

[8] = tested on: thyroid hormone receptor (rat, GH3 cells); assay: qHTS assay to identify small molecule agonists of the thyroid receptor (TR) signaling pathway (AID 743066; calls by dose curve)
[9] = qHTS assay to identify small molecule antagonists of the estrogen receptor alpha (ER-alpha) signaling pathway - cell viability counter screen (AID 743074; calls by dose curve;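 also: HEK293 cells carrying ER-alpha-UAS-bla reporter stimulated with 17beta-estradiol; nearly all actives have a fitted effect of over 45% in size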; also: potency is read from the fitted curve at half-maximal effect)
[10] = qHTS assay to identify small molecule antagonists of the estrogen receptor alpha (ER-alpha) signaling pathway using the BG1 cell line - cell viability counter screen (AID 743081);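 also: compound given together with 17beta-estradiol as the ER stimulus; nearly all actives have a fitted effect of over 45% in size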; also: potency is read from the fitted curve at half-maximal effect
[11] = qHTS assay to identify small molecule antagonists of the thyroid receptor (TR) signaling pathway - cell viability counter screen (AID 743064); also: nearly all actives have a fitted effect of over 50% in size; also: potency is read from the fitted curve at half-maximal effect
How it was run: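 Viability of T3-stimulated (1 nM final) GH3.TRE-Luc cells is measured by CellTiter-Fluor fluorescence after 23.5 h compound exposure at 37 °C plus 30 min reagent incubation.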

[12] = target: Estrogen receptor (Homo sapiens) (UniProt P03372); assay: qHTS assay to identify small molecule antagonists of the estrogen receptor alpha (ER-alpha) signaling pathway (AID 743069; active = well fitted curve in the direction sought with a large enough effect in the signal ratio in the repeat runs, not every such curve was filed as active; the % refers to the signal ratio)
How it was run: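 Beta-lactamase FRET fluorescence is read after 2 hr at room temperature with LiveBLAzer B/G substrate. Before that, ER-alpha-bla HEK293 cells sit 4 hr after plating, then receive compound plus 17beta-estradiol and incubate 18 hr at 37C.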

[13] = target: Estrogen receptor (Homo sapiens) (UniProt P03372); assay: qHTS assay to identify small molecule agonists of the estrogen receptor alpha (ER-alpha) signaling pathway (AID 743075; calls by dose curve;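 also: HEK293 GripTite cells with ER-alpha and UAS-driven beta-lactamase reporter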)
[14] = target: Estrogen receptor (Homo sapiens) (UniProt P03372); assay: qHTS assay to identify small molecule agonists of the estrogen receptor alpha (ER-alpha) signaling pathway using the BG1 cell line (AID 743079); also: nearly all actives have a fitted effect of over 20% in size; also: potency is read from the fitted curve at half-maximal effect
[15] = qHTS assay to identify small molecule antagonists of the estrogen receptor alpha (ER-alpha) signaling pathway using the BG1 cell line (AID 743080; calls by dose curve;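 also: BG1 cells stimulated with 17beta-estradiol alongside compound; nearly all actives have a fitted effect of over 25% in size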; also: potency is read from the fitted curve at half-maximal effect)
How it was run: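 Endogenous full-length ER-alpha in BG1-Luc-4E2 cells drives a stably integrated 4×ERE luciferase gene; compounds were tested against 17beta-estradiol over 21.5 h, with luminescence and multiplexed viability fluorescence recorded.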

[16] = target: Androgen receptor (Homo sapiens) (UniProt P10275); assay: qHTS assay to identify small molecule antagonists of the androgen receptor (AR) signaling pathway (AID 743035; active = well fitted inhibition curve with a large enough effect in the signal ratio in the repeat runs, not every such curve was filed as active; the % refers to the signal ratio; also: potency is read from the fitted curve at half-maximal effect)
How it was run: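 AR-bla HEK293 reporter cells; 4 h settle at 37C/5% CO2; compound + R1881 agonist, 16 h at 37C; LiveBLAzer B/G FRET substrate 2 h RT; fluorescence intensity read. qHTS format.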

[17] = target: Androgen receptor (Homo sapiens) (UniProt P10275); assay: qHTS assay to identify small molecule agonists of the androgen receptor (AR) signaling pathway (AID 743036; active = well fitted activation curve with a large enough effect in the signal ratio in the repeat runs, with a control signal flat, not every such curve was filed as active; the % refers to the signal ratio)
How it was run: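 Screening used 2,000 AR-bla HEK293 cells per well, treated 16 h at 37C with test compounds in DMSO alongside positive and DMSO-only controls; beta-lactamase activity was then read by LiveBLAzer B/G FRET fluorescence after 2 h at room temperature.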

[18] = target: Androgen receptor (Homo sapiens) (UniProt P10275); assay: qHTS assay to identify small molecule agonists of the androgen receptor (AR) signaling pathway using the MDA cell line (AID 743040; also: nearly all actives have a fitted effect of over 20% in size; also: potency is read from the fitted curve at half-maximal effect)
How it was run: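 Luciferase read-out, ONE-Glo, 30 min RT. Cells: MDA-kb2 AR-luc, MMTV promoter with AR and GR response elements. Compound exposure 16 h, 37C, 0% CO2, after 5 h pre-incubation. qHTS agonist mode.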

[19] = target: Androgen receptor (Homo sapiens) (UniProt P10275); assay: qHTS assay to identify small molecule antagonists of the androgen receptor (AR) signaling pathway using the MDA cell line (AID 743042; also: nearly all actives have a fitted effect of over 55% in size; also: potency is read from the fitted curve at half-maximal effect)
How it was run: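 MDA-kb2 breast carcinoma cells carrying MMTV-luciferase (AR/GR responsive) were co-treated with compounds and the agonist R1881 for 16 h at 37C. Inhibition read as ONE-Glo luminescence; CellTiter-Fluor fluorescence measured in parallel for cytotoxicity.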

Aromatase (Homo sapiens), sequence (P11511 whole entry, looked up): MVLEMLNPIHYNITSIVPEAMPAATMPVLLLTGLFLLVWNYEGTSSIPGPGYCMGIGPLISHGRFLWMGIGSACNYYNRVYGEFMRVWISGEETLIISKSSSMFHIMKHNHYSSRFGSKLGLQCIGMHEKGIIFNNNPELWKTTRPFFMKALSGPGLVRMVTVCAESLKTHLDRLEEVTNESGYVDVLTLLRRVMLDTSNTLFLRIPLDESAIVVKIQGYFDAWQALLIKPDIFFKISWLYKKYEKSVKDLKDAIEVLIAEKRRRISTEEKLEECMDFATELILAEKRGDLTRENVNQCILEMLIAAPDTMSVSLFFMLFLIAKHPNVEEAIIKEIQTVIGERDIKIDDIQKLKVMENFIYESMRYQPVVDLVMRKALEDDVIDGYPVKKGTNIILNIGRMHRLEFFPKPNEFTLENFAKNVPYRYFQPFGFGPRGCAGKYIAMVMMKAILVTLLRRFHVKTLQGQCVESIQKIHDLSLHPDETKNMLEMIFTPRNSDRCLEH
Androgen receptor (Homo sapiens), sequence (P10275 whole entry, looked up): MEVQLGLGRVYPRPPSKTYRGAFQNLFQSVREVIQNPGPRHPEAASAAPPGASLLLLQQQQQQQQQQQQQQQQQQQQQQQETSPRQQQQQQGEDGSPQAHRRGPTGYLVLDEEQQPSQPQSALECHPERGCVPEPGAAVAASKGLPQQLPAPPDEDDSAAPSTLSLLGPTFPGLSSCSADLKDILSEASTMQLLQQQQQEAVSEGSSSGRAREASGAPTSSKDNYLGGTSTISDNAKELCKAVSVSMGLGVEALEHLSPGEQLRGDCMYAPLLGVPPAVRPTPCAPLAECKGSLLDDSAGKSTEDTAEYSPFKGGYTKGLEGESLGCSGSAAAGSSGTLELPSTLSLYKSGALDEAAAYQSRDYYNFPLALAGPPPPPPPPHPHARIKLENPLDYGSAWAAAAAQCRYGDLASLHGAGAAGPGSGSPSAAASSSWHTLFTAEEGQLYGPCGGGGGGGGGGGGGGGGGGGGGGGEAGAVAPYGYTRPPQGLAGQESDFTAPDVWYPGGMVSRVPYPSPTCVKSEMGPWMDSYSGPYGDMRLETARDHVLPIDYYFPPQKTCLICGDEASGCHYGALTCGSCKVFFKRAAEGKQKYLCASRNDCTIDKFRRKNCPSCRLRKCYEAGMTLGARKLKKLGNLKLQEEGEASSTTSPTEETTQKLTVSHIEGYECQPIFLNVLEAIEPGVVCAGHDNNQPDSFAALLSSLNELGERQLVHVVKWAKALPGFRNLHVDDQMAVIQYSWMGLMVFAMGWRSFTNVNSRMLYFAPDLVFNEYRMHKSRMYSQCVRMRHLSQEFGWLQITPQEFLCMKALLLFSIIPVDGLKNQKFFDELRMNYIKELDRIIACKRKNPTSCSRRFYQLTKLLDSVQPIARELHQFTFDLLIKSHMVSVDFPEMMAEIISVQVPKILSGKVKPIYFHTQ
Estrogen receptor (Homo sapiens), sequence (P03372 whole entry, looked up): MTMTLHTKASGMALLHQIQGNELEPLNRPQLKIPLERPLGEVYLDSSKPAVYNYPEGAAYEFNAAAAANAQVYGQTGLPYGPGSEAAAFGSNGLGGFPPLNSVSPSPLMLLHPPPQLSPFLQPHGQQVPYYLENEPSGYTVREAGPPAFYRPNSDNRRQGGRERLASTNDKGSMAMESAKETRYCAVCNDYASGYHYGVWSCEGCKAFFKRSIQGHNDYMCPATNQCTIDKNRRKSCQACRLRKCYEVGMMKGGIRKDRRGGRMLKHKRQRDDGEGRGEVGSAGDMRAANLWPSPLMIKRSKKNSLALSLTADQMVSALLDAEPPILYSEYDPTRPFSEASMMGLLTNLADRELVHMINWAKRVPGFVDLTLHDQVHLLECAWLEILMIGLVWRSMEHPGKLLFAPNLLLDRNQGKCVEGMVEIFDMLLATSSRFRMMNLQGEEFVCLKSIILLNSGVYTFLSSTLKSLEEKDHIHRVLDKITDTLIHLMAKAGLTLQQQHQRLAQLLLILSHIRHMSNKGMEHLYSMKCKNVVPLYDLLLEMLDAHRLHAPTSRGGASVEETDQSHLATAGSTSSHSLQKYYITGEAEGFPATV

SMILES: C=C1C(=C/C=C2\CCC[C@]3(C)[C@@H]([C@H](C)CCCC(C)C)CC[C@@H]23)C[C@@H](O)C[C@@H]1O
- Potency [1]: 21.3 µM (active)
- Potency [2]: 5.96 µM (active)
- Potency [3]: 13.3 µM (active)
- Potency [4]: 6.68 µM (active)
- Potency [5]: inactive
- Potency [6]: inactive
- Potency (Aromatase (Homo sapiens)): inactive

SMILES: CCN(CC)C(=O)c1cccnc1
- Potency [1]: inactive
- Potency [2]: inactive
- Potency [3]: inactive
- Potency [4]: inactive
- Potency [5]: inactive
- Potency [6]: inactive
- Potency [7]: inactive
- Potency [8]: inactive
- Potency [9]: inactive
- Potency [10]: inactive

SMILES: O=C(O)c1cc(O)c2c(c1)[C@H]([C@H]1c3cc(C(=O)O)cc(O)c3C(=O)c3c(O[C@@H]4O[C@H](CO)[C@@H](O)[C@H](O)[C@H]4O)cccc31)c1cccc(O[C@@H]3O[C@H](CO)[C@@H](O)[C@H](O)[C@H]3O)c1C2=O
- Potency [1]: inactive
- Potency [2]: inactive
- Potency [3]: inactive
- Potency [4]: inactive
- Potency [6]: inactive
- Potency [7]: inactive
- Potency [8]: inactive
- Potency [9]: inactive
- Potency [10]: inactive
- Potency (Aromatase (Homo sapiens)): inactive

SMILES: NCCO/C=C/[C@H](N)C(=O)O
- Potency [1]: inactive
- Potency [2]: inactive
- Potency [3]: inactive
- Potency [5]: inactive
- Potency [6]: inactive
- Potency [11]: inactive
- Potency [7]: inactive
- Potency [8]: inactive
- Potency [12]: inactive
- Potency [9]: inactive
- Potency [13]: inactive
- Potency [14]: 26.6 µM (active)
- Potency [15]: inactive
- Potency [10]: inactive
- Potency (Aromatase (Homo sapiens)): inactive

SMILES: NC[C@@H]1CC[C@@H](N)[C@@H](O[C@H]2[C@H](O)[C@@H](O[C@H]3O[C@H](CO)[C@@H](O)[C@H](N)[C@H]3O)[C@H](N)C[C@@H]2N)O1
- Potency [1]: inactive
- Potency [2]: inactive
- Potency [3]: inactive
- Potency [4]: inactive
- Potency [16]: inactive
- Potency [17]: inactive
- Potency [18]: 29.8 µM (active)
- Potency [6]: inactive
- Potency [19]: inactive
- Potency [11]: inactive
- Potency [7]: inactive
- Potency [8]: inactive
- Potency [12]: inactive
- Potency [9]: inactive
- Potency [13]: inactive
- Potency [14]: 11.9 µM (active)
- Potency [15]: inactive
- Potency [10]: inactive
- Potency (Aromatase (Homo sapiens)): inactive

SMILES: N=C(N)n1cccn1
- Potency [1]: inactive
- Potency [2]: inactive
- Potency [3]: inactive
- Potency [5]: inactive
- Potency [6]: inactive
- Potency [11]: inactive
- Potency [7]: inactive
- Potency [8]: inactive
- Potency [12]: inactive
- Potency [9]: inactive
- Potency [13]: inactive
- Potency [14]: inactive
- Potency [15]: inactive
- Potency [10]: inactive
- Potency (Aromatase (Homo sapiens)): inactive

SMILES: O=C(O)C[C@H](O)C[C@H](O)/C=C/c1c(C2CC2)nc2ccccc2c1-c1ccc(F)cc1
- Potency [1]: inactive
- Potency [2]: 0.531 µM (active)
- Potency [3]: 0.0944 µM (active)
- Potency [5]: inactive
- Potency [16]: 1.69 µM (active)
- Potency [17]: inactive
- Potency [18]: inactive
- Potency [6]: inactive
- Potency [19]: inactive
- Potency [8]: inactive
- Potency [9]: inactive
- Potency [14]: inactive
- Potency [10]: inactive

SMILES: CC12CCC(C[N+](C)(CCC[N+](C)(C)C)C1)C2(C)C (stereo not drawn)
- Potency [1]: inactive
- Potency [2]: inactive
- Potency [3]: inactive
- Potency [5]: inactive
- Potency [6]: inactive
- Potency [11]: inactive
- Potency [7]: inactive
- Potency [8]: inactive
- Potency [12]: inactive
- Potency [9]: inactive
- Potency [13]: inactive
- Potency [14]: inactive
- Potency [15]: inactive
- Potency [10]: inactive
- Potency (Aromatase (Homo sapiens)): inactive

SMILES: C[C@]12O[C@H](C[C@]1(O)CO)n1c3ccccc3c3c4c(c5c6ccccc6n2c5c31)CNC4=O
- Potency [1]: 3.01 µM (active)
- Potency [2]: 0.237 µM (active)
- Potency [3]: 0.376 µM (active)
- Potency [4]: 0.376 µM (active)
- Potency [18]: inactive
- Potency [6]: 11.9 µM (active)
- Potency [19]: 2.98 µM (active)
- Potency [11]: 0.188 µM (active)
- Potency [7]: 0.188 µM (active)
- Potency [9]: 21.3 µM (active)
- Potency [10]: 21.1 µM (active)
- Potency (Aromatase (Homo sapiens)): 2.11 µM (active)

SMILES: CC[C@H]1OC(=O)C[C@@H](O)[C@H](C)[C@@H](O[C@@H]2O[C@H](C)[C@@H](O[C@H]3C[C@@](C)(O)[C@@H](O)[C@H](C)O3)[C@H](N(C)C)[C@H]2O)[C@@H](CC=O)C[C@@H](C)C(=O)/C=C/C(C)=C/[C@@H]1CO[C@@H]1O[C@H](C)[C@@H](O)[C@@H](OC)[C@H]1OC
- Potency [1]: inactive
- Potency [2]: inactive
- Potency [3]: inactive
- Potency [5]: inactive
- Potency [6]: inactive
- Potency [11]: inactive
- Potency [7]: inactive
- Potency [8]: inactive
- Potency [12]: inactive
- Potency [9]: inactive
- Potency [13]: inactive
- Potency [14]: inactive
- Potency [15]: 16.8 µM (active) and inactive
- Potency [10]: inactive
- Potency (Aromatase (Homo sapiens)): inactive

SMILES: O=C(O)COc1ccc(C(=O)c2cccs2)c(Cl)c1Cl
- Potency [1]: inactive
- Potency [2]: inactive
- Potency [3]: inactive
- Potency [5]: inactive
- Potency [16]: inactive
- Potency [18]: inactive
- Potency [6]: inactive
- Potency [19]: inactive
- Potency [8]: inactive
- Potency [12]: inactive
- Potency [9]: inactive
- Potency [13]: inactive
- Potency [14]: inactive
- Potency [15]: inactive
- Potency [10]: inactive
- Potency (Aromatase (Homo sapiens)): inactive

SMILES: Cc1ccc(C(C)(C)c2ccc(C)cc2)cc1
- Potency [1]: inactive
- Potency [2]: inactive
- Potency [3]: inactive
- Potency [5]: inactive
- Potency [6]: inactive
- Potency [11]: inactive
- Potency [7]: inactive
- Potency [8]: inactive
- Potency [12]: inactive
- Potency [9]: inactive
- Potency [13]: inactive
- Potency [14]: inactive
- Potency [15]: inactive
- Potency [10]: inactive
- Potency (Aromatase (Homo sapiens)): inactive

SMILES: O=C(CCN1CCC(c2ccccc2)C1)c1ccc2c(c1)OCCO2 (stereo not drawn)
- Potency [1]: inactive
- Potency [2]: 2.66 µM (active)
- Potency [3]: 4.73 µM (active)
- Potency [4]: 4.22 µM (active)
- Potency [5]: inactive
- Potency [6]: 29.8 µM (active)
- Potency [7]: 26.6 µM (active)
- Potency [12]: inactive
- Potency [9]: inactive
- Potency [13]: inactive
- Potency [14]: inactive
- Potency [15]: inactive
- Potency [10]: inactive

SMILES: Cc1cc(CC(C)CC(C)(C)C)n(O)c(=O)c1 (stereo not drawn) (tested in a mixture with another compound)
- Potency [1]: 15.1 µM (active)
- Potency [2]: 11.9 µM (active)
- Potency [3]: 11.9 µM (active)
- Potency [4]: 13.3 µM (active)
- Potency [5]: inactive
- Potency [11]: 29.8 µM (active)
- Potency [10]: inactive
- Potency (Aromatase (Homo sapiens)): 13.3 µM (active)
